According to PubChem BioAssay AID1159580 (chemical genetic matrix, 2015):
Among all 5,500 compounds or so, about 2,000 (36%) were called active. Another 18% or so got no clear call; they are omitted. No stated cut-off is given here; in the data, active means normalized growth mostly below about 0.91 (no sharp cut-off); inconclusive means no clear call, values can overlap the other calls; inactive means mostly above about 0.92. This is one part of the list.

Experiment: chemical genetic growth profiling, strain panel (AID 1159580);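 further: tested at 20 µM; growth read once vehicle control cultures reached saturation at 30 °C; 1 = growth at the plate median or of vehicle wells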
Conditions: S. cerevisiae deletion strains, growth OD
[1] = locus YAR019C, strain CDC15, stronger effect = lower value
[2] = locus YBL105C, strain PKC1, stronger effect = lower value
[3] = locus YBR135W, strain CKS1, stronger effect = lower value
[4] = locus YBR136W, strain MEC1, stronger effect = lower value
[5] = locus YBR160W, strain CDC28, stronger effect = lower value
[6] = locus YDL017W, strain CDC7, stronger effect = lower value
[7] = locus YDL028C, strain MPS1, stronger effect = lower value
[8] = locus YDL101C, strain DUN1, stronger effect = lower value
[9] = locus YDL108W, strain KIN28, stronger effect = lower value
[10] = locus YDL132W, strain cdc53, stronger effect = lower value
[11] = locus YDL214C, strain PRR2, stronger effect = lower value
[12] = locus YDR052C, strain DBF4, stronger effect = lower value
[13] = locus YDR054C, strain cdc34, stronger effect = lower value
[14] = locus YDR226W, strain ADK1, stronger effect = lower value
[15] = locus YDR477W, strain SNF1, stronger effect = lower value
[16] = locus YER123W, strain YCK3, stronger effect = lower value
[17] = locus YER133W, strain GLC7, stronger effect = lower value
[18] = locus YFL009W, strain cdc4, stronger effect = lower value
[19] = locus YFL029C, strain CAK1, stronger effect = lower value
[20] = locus YFR003C, strain YPI1, stronger effect = lower value
[21] = locus YFR019W, strain FAB1, stronger effect = lower value
[22] = locus YFR028C, strain CDC14, stronger effect = lower value
[23] = locus YGR040W, strain KSS1, stronger effect = lower value
[24] = locus YGR052W, strain FMP48, stronger effect = lower value
[25] = locus YGR092W, strain DBF2, stronger effect = lower value
[26] = locus YHR030C, strain SLT2, stronger effect = lower value
[27] = locus YHR079C, strain IRE1, stronger effect = lower value
[28] = locus YHR082C, strain KSP1, stronger effect = lower value
[29] = locus YHR205W, strain SCH9, stronger effect = lower value
[30] = locus YIL147C, strain SLN1, stronger effect = lower value
[31] = locus YJL095W, strain BCK1, stronger effect = lower value
[32] = locus YJL128C, strain PBS2, stronger effect = lower value
[33] = locus YJL157C, strain FAR1, stronger effect = lower value
[34] = locus YJR016C, strain ILV3, stronger effect = lower value
[35] = locus YJR066W, strain TOR1 (second series), stronger effect = lower value
[36] = locus YJR066W, strain TOR1, stronger effect = lower value
[37] = locus YKL048C, strain ELM1, stronger effect = lower value
[38] = locus YKL067W, strain YNK1, stronger effect = lower value
[39] = locus YKL101W, strain HSL1, stronger effect = lower value
[40] = locus YKL193C, strain SDS22, stronger effect = lower value
[41] = locus YKL203C, strain TOR2, stronger effect = lower value
[42] = locus YLR113W, strain HOG1, stronger effect = lower value
[43] = locus YLR133W, strain CKI1, stronger effect = lower value
[44] = locus YLR403W, strain SFP1, stronger effect = lower value
[45] = locus YML070W, strain DAK1, stronger effect = lower value
[46] = locus YMR001C, strain CDC5, stronger effect = lower value
[47] = locus YMR205C, strain PFK2 (second series), stronger effect = lower value
[48] = locus YMR277W, strain FCP1, stronger effect = lower value
[49] = locus YNL006W, strain LST8, stronger effect = lower value
[50] = locus YNL020C, strain ARK1, stronger effect = lower value
[51] = locus YNL161W, strain CBK1, stronger effect = lower value
[52] = locus YNL183C, strain NPR1, stronger effect = lower value
[53] = locus YNL207W, strain RIO2, stronger effect = lower value
[54] = locus YNL222W, strain SSU72, stronger effect = lower value
[55] = locus YNL307C, strain MCK1 (second series), stronger effect = lower value
[56] = locus YOL078W, strain AVO1, stronger effect = lower value
[57] = locus YOL136C, strain PFK27, stronger effect = lower value
[58] = locus YOR061W, strain CKA2, stronger effect = lower value
[59] = locus YOR119C, strain RIO1, stronger effect = lower value
[60] = locus YOR231W, strain MKK1, stronger effect = lower value
[61] = locus YOR329C, strain SCD5, stronger effect = lower value
[62] = locus YPL031C, strain PHO85, stronger effect = lower value
[63] = locus YPL153C, strain RAD53, stronger effect = lower value
[64] = locus YPL204W, strain HRR25, stronger effect = lower value
[65] = locus YPL209C, strain IPL1, stronger effect = lower value
[66] = locus YPL256C, strain CLN2, stronger effect = lower value
[67] = locus YPR025C, strain CCL1, stronger effect = lower value
[68] = locus YPR106W, strain ISR1, stronger effect = lower value
[69] = locus YPR111W, strain DBF20, stronger effect = lower value
[70] = strain NNK1, stronger effect = lower value
[71] = strain TSCII, stronger effect = lower value

Measured: normalized growth

COc1ccc(/C=C2/C(=O)Nc3ccccc32)cc1
active: [1] 0.877 | [2] 0.884 | [3] 0.89 | [6] 0.893 | [8] 0.909 | [9] 0.892 | [10] 0.873 | [12] 0.898 | [14] 0.867 | [18] 0.868 | [20] 0.885 | [22] 0.871 | [26] 0.667 | [30] 0.892 | [34] 0.878 | [40] 0.877 | [42] 0.758 | [44] 0.652 | [46] 0.88 | [48] 0.867 | [49] 0.895 | [51] 0.874 | [53] 0.866 | [56] 0.879 | [61] 0.891 | [65] 0.894 | [66] 0.691 | [68] 0.892 | [70] 0.866 | [71] 0.863
inactive: [4] 0.894 | [5] 0.899 | [7] 0.896 | [11] 0.84 | [13] 0.917 | [15] 0.762 | [16] 0.858 | [17] 0.777 | [19] 0.879 | [21] 0.887 | [23] 0.776 | [24] 0.836 | [25] 0.733 | [27] 0.686 | [28] 0.827 | [29] 0.577 | [31] 0.774 | [32] 0.839 | [33] 0.83 | [35] 0.692 | [36] 0.729 | [37] 0.887 | [38] 0.89 | [39] 0.906 | [41] 0.859 | [43] 0.845 | [45] 0.859 | [47] 0.866 | [50] 0.841 | [52] 0.821 | [54] 0.894 | [55] 0.873 | [57] 0.825 | [58] 0.861 | [59] 0.899 | [60] 0.877 | [62] 0.748 | [63] 0.788 | [64] 0.708 | [67] 0.912 | [69] 0.89

O=C1Nc2ccccc2/C1=C/c1ccc(Oc2ccccc2)nc1
inactive: [1] 0.965 | [2] 0.959 | [3] 0.957 | [4] 0.975 | [5] 0.962 | [6] 0.973 | [7] 0.966 | [8] 0.96 | [9] 0.967 | [10] 0.962 | [11] 0.866 | [12] 0.98 | [13] 0.948 | [14] 0.96 | [15] 0.874 | [16] 0.885 | [17] 0.898 | [18] 0.959 | [19] 0.975 | [20] 0.964 | [21] 0.95 | [22] 0.959 | [23] 0.892 | [24] 0.844 | [25] 0.803 | [27] 0.836 | [28] 0.82 | [29] 0.788 | [30] 0.947 | [31] 0.835 | [32] 0.877 | [33] 0.891 | [34] 0.967 | [35] 0.851 | [36] 0.775 | [37] 0.894 | [38] 0.857 | [39] 0.879 | [40] 0.959 | [41] 0.944 | [43] 0.86 | [44] 0.826 | [45] 0.915 | [46] 0.967 | [47] 0.889 | [48] 0.95 | [49] 0.975 | [50] 0.869 | [51] 0.976 | [52] 0.811 | [53] 0.962 | [54] 0.956 | [55] 0.843 | [56] 0.962 | [57] 0.897 | [58] 0.843 | [59] 0.867 | [60] 0.858 | [61] 0.967 | [62] 0.858 | [63] 0.845 | [64] 0.847 | [65] 0.971 | [67] 0.956 | [68] 0.957 | [69] 0.945 | [70] 0.971 | [71] 0.965
active: [26] 0.615 | [42] 0.846 | [66] 0.859
